Assay outcomes as filed in PubChem.
Only some compounds are listed: those with a hit (about 0.98% of all), similar ones and a draw of the others.
E coli Lon inh = inhibitors of E. coli Lon protease; P0A9M0; purified E. coli Lon protease, fluorescence polarization; inhibition, % at 7.94 µM; 360,000 compounds, 0.42% hits; AID 602123; in the data active = inhibition above about 13%, passing the limit was not always enough;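 note: 0% = enzyme with probe and DMSO and 100% = no enzyme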
Target sequence (P0A9M0 whole entry, looked up): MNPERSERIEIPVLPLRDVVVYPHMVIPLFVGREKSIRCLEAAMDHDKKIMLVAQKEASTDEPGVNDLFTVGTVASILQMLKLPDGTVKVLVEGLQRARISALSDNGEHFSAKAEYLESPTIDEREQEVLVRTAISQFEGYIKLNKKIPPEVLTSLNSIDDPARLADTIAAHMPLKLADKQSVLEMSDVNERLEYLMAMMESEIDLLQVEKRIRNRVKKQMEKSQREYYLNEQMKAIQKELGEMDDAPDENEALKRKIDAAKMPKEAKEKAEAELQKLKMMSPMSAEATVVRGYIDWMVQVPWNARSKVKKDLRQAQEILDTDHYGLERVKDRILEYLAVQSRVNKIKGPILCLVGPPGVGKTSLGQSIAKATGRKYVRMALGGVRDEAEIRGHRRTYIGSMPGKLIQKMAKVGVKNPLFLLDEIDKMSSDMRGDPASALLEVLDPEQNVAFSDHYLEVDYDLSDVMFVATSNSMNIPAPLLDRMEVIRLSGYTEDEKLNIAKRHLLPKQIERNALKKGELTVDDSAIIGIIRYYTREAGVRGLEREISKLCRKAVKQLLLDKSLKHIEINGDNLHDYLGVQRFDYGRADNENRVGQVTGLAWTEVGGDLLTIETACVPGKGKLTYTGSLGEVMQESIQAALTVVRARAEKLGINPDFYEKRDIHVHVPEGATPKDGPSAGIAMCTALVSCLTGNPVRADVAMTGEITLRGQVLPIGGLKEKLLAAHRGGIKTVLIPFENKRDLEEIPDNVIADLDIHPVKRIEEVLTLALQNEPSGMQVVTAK
EBV gp42 inh = inhibitors of Epstein-Barr virus glycoprotein 42 | 220,000 compounds, 0.42% hits | Fluorescence polarization binding assay, mP read-out | Q1HVG2 | inhibition, % (tested at 21.74 µM); in the data active = inhibition above about 50%
Keap1 Nrf2 FP = Keap1-Nrf2 (human) interaction inhibition. AID 504523. 340,000 compounds, 0.15% hits. Q14145. Keap1 Kelch-Nrf2 peptide fluorescence polarization, 1536-well. inhibition, % at 9.4 µM; in the data active = inhibition above about 12%;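 note: human Keap1 Kelch domain with fluorescein labeled Nrf2 9mer peptide probe; 0% = neutral control wells and 100% = peptide positive control; higher means more block of Keap1 binding to Nrf2 peptide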
RTF Ca sens inh = cardiac RTF calcium desensitization | P19429+P45379 | inhibition, % at 7.15 µM | AID 493244 | IANBD-labeled cardiac RTF, Ca2+ fluorescence | 340,000 compounds, 0.12% hits;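 active = inhibition above the mean inhibition of all tested compounds plus 3 SD, cut at about 17% in these data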;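 note: assay run at fixed EC70 calcium of 1.6 mM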
RTF Ca sens act = cardiac RTF calcium sensitization; P19429+P45379; IANBD-labeled TnC RTF fluorescence at EC20 calcium; 0% EC20 calcium, 100% full calcium; activation, % at 7.2 µM; 340,000 compounds, 0.24% hits; AID 493008;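 active = activation above the mean over all tested compounds plus 3 SD, cut at about 30% in these data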;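 note: rise in fluorescence read as greater calcium sensitivity of cardiac thin filaments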
C-LANA FP = blocks KSHV LANA C-terminal domain binding to DNA | MBP-C-LANA/FAM-LBS DNA binding, fluorescence polarization | inhibition, % at 9 µM | 340,000 compounds, 0.078% hits;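 active = highest replicate inhibition at or above 60% at 9 µM, even if other replicates fall short; inactive = all replicates below 60% inhibition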;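 note: 0% = neutral control wells and 100% = 4 µM acridine orange control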
* = called active by the depositor; nt = no result shown.

SMILES	E coli Lon inh	EBV gp42 inh	Keap1 Nrf2 FP	RTF Ca sens inh	RTF Ca sens act	C-LANA FP
CCN1C(=O)c2cccc3c(Cl)ccc(c23)C1=O	-10	7	2	-2	3	-1
Nc1ccc(C(=O)N/N=C/c2cn(Cc3ccc(F)cc3)c3ccccc23)cc1	2	nt	4	2	-6	0
Cc1ccc(S(=O)(=O)c2c(N)n(Cc3ccco3)c3nc4ccccc4nc23)cc1C	-52	4	-10	-22	12	4
O=C(O)C1Nc2c(O)cccc2C2C=CCC12 (configuration not stated)	9	108*	2	34*	-31	13
CCN(CC)C(=O)c1sc2nc(-c3cccs3)cc(-c3ccc(Cl)cc3)c2c1N	11	86*	-4	-3	11	3
COc1cccc(NC(=O)CN(C)CC(=O)c2c(C)[nH]c3ccccc23)c1	4	nt	-3	-5	-1	0
Cc1ccccc1OCCC(=O)Nc1ccc(N2CCOCC2)cc1N1CCOCC1	-5	nt	2	-4	1	1
COc1cc(CN2CCN(c3cccc(C)c3C)CC2)cc(OC)c1O	-2	111*	-5	-4	4	1
O=C(O)c1cc2c(ncc3c(=O)n(-c4ccccc4)[nH]c32)s1	3	nt	nt	nt	nt	nt
Cc1c(NC(=O)COC(=O)c2ccc(Cl)nc2)c(=O)n(-c2ccccc2)n1C	0	nt	3	1	-6	3
COC(CNC(=O)c1ccc2c3c(onc13)-c1ccccc1C2=O)OC	31	190*	101*	-3	0	-2
Cc1ccc(Nc2nc(=O)c3cc([N+](=O)[O-])ccc3s2)cc1	11	4	-5	-8	1	0
Cc1ccc2oc(=O)c(/C=C(\O)c3ccccc3)nc2c1	3	59*	-26	-9	3	6
CC1(C(=O)NCCC#N)CCN1C(=O)Cc1ccc(-c2ccccc2)cc1 (configuration not stated)	-3	nt	nt	nt	nt	nt
COc1ccc(C(=O)NCCCNC(=O)c2cccnc2)cc1Br	1	nt	1	-5	1	-1
Cc1oc(/N=C/c2ccccc2O)c(C#N)c1C	6	-10	-1	-5	0	3
O=[N+]([O-])c1ccc(N2N=C(c3ccco3)CC2c2ccccc2)cc1 (configuration not stated)	-147	70*	0	-14	13	2
O=C(c1ccc(Cl)cc1)C1C2C(=O)N(c3ccccc3)C(=O)C2C2CCCN21 (configuration not stated)	6	81*	-1	-6	-2	1
C[C@@H](O)CC(=O)O	8	nt	-6	15	4	-3
O=C(NC12CC3CC(CC(C3)C1)C2)c1ccc(-c2ccccc2Cl)o1	19*	-6	1	2	8	-3
CCCN1C(=O)S/C(=C\c2ccc(N3CCOCC3)o2)C1=O	-34	-257	-98	-98	171*	-18
CCOC(=O)Cn1c(=O)c(-c2cc(Br)ccc2N)nc2ccccc21	4	60*	2	-5	44*	-2
Nc1c(C(=O)N/N=C/c2cccnc2)oc2nc(-c3ccccc3)cc(-c3ccco3)c12	-41	-48	-6	nt	nt	1
CCN(CC)c1ccc(C=C2C(=O)OC(c3ccccc3)OC2=O)cc1 (configuration not stated)	-4	91*	-3	-6	-6	1
CS(=O)(=O)N1N=C(c2ccccc2)CC1c1ccc2c(c1)OCO2 (configuration not stated)	-80	91*	-15	-8	10	2
SMILES	E coli Lon inh	EBV gp42 inh	Keap1 Nrf2 FP	RTF Ca sens inh	RTF Ca sens act	C-LANA FP
COc1cc(SC)ccc1C(=O)NCC1CCCCC1	7	nt	3	-15	-8	0
O=C(N/N=C1/C(=O)c2cccc3cccc1c23)c1ccc(Cl)cc1	-11	67*	2	-2	-22	3
COc1ccc(OC)c(N(CC(=O)NCc2ccccn2)S(C)(=O)=O)c1	31*	-11	-2	-16	2	-1
CCCCNC(=O)C1(C)CCCCN1C(=O)c1cncc(Br)c1 (configuration not stated)	2	nt	nt	nt	nt	nt
COc1ccc(C(=O)Nc2cccc(C(=O)Nc3cc(C)ccn3)c2)cc1	-3	nt	1	0	-10	1
CCOC(=O)N1CCN(C(=O)C[C@@H]2C[C@@]3(C(=O)OCC)CCCC=C3N(Cc3ccc(Cl)cc3Cl)C2=O)CC1	0	nt	nt	nt	nt	nt
CN=Cc1nc(-c2ccccc2)oc1O	-4	-3	0	6	-3	0
CC1CCc2cccc3c2N1c1cc(C#N)c(C#N)cc1O3 (configuration not stated)	-10	116*	3	-16	10	11
CCOC(=O)c1c(Nc2ccccc2N)cc(C)nc1C	-16	81*	3	-2	-1	-2
COc1ccc(CNC(=O)C(C#N)c2nc3ccccc3nc2N2CCN(C)CC2)cc1 (configuration not stated)	1	-8	-2	-8	1	0
COc1ccc(/C=C2\N=C(c3c(-c4ccccc4)noc3C)OC2=O)cc1OC	-12	57*	1	0	2	-1
O=C(COC(=O)/C=C/c1cc(Br)ccc1F)Nc1ccc2[nH]c(=O)[nH]c2c1	-6	nt	-4	1	-2	-1
O=C(Nc1nnc(-c2ccccc2Cl)o1)c1cc2cc([N+](=O)[O-])ccc2s1	nt	68*	nt	nt	nt	nt
COc1cc(/C=N/NC(=O)c2ccccc2NS(=O)(=O)c2cccs2)ccc1O	-4	nt	-3	-4	-2	0
COc1ccc(Nc2nc(=O)c3cc([N+](=O)[O-])ccc3s2)cc1	0	61*	0	-5	-3	-2
Cc1ccc(C(=O)ONc2ccc(N=NC(=O)c3ccccc3O)cc2)cc1	3	93*	-1	1	1	-1
CCOC(=O)c1nn(-c2ccccc2Cl)c(=O)cc1OCC(=O)Nc1cccc(OC)c1	6	nt	0	-1	1	2
CC1CN(C(=O)C(C)OC(=O)c2ccc3ncsc3c2)CC(C)O1 (configuration not stated)	-16	nt	6	-7	-1	0
O=c1[nH]c2ccccc2nc1/C=C(\O)c1cccs1	-119	44	-15	-74	61*	-16
O=[N+]([O-])c1cc(CN2CCOCC2)c2cccnc2c1O	nt	87*	nt	nt	nt	nt
CCCSc1nc2sc3c(c2c(=O)[nH]1)CCN(Cc1ccccc1)C3	-114	45	-20	-22	9	8
Cc1nc2ccc(Cl)cc2nc(C)/c1=N\O	-6	-5	-21	3	34*	13
COc1ccc(/C=C2\CCCc3c2nc2ccccc2c3C(=O)O)cc1OC	nt	105*	nt	nt	nt	nt
N=C1/C(=C\c2ccc(-c3ccc(C(=O)O)cc3)o2)C(=O)N=C2SC=C(c3ccccc3)N12	-3	61*	-12	4	-6	2
COc1cc2ccccc2cc1C(=O)O	-5	-2	4	2	3	0
